Bioassay records deposited in PubChem by several laboratories.
Bcl-2 Bim block: disrupts Bim peptide binding to human Bcl-2 | Bead-based flow cytometry, Bim peptide-Bcl-2 binding | inhibition, % at 10 µM | 0.06% of 190,000 active; in the data active = inhibition above about 40%
Target sequence (P10415 whole entry, looked up): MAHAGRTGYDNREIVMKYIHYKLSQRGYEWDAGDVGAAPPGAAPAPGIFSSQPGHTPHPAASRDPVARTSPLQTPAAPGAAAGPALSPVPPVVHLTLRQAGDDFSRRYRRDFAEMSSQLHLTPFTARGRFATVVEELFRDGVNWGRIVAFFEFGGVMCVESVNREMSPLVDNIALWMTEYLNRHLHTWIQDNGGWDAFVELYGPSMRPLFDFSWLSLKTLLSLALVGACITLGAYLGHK
Bfl-1 Bim block: human Bim-Bfl-1 interaction inhibition; Q16548; Bead-based flow cytometry, Bim-Bfl-1 binding inhibition; inhibition, % at 10 µM; 0.12% of 190,000 active; AID 1008
Target sequence (Q16548 whole entry, looked up): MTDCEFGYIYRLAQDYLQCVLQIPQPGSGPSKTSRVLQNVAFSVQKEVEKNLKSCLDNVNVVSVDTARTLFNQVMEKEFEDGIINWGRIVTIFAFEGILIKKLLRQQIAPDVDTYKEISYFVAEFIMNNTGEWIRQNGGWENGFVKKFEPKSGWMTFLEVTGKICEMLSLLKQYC
Bim-Bcl-W: inhibitors of Bim-Bcl-W interaction, human; Q92843; bead-based flow cytometry, Bim peptide-Bcl-W binding; inhibition, % at 10 µM; 0.02% of 190,000 active; AID 952;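 also: higher means less fluorescent Bim peptide bound to Bcl-W beads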
Target sequence (Q92843 whole entry, looked up): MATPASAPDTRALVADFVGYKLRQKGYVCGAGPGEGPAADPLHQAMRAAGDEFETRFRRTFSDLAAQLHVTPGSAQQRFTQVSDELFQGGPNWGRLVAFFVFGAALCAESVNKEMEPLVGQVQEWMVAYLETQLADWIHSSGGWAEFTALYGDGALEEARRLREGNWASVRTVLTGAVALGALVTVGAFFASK
Phagocyt inh: blocks phagocytosis by macrophages; inhibition, % at 5 µM; 0.07% of 110,000 active; J774A.1 macrophage IgG-bead phagocytosis, imaging;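 active = inhibition above the mean of the plate negative controls plus 5 SD, cut at about 13% in these data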;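 also: phagocytic index as fraction of beads internalized from green versus red external bead signal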
Bcl-B Bim block: disrupts Bim peptide binding to human Bcl-B; inhibition, % at 10 µM; 0.073% of 190,000 active; bead-based flow cytometry; Q9HD36; AID 951
Bim-Bcl-XL: inhibitors of Bim-Bcl-XL interaction, human; AID 1007; inhibition, % at 10 µM; 0.04% of 190,000 active; Bim peptide-Bcl-XL binding, bead flow cytometry, fluorescence
Hits are given with their value; - = inactive; . = no result shown; [ ] = remark or other dose. This is a sample that favours compounds with a hit; in the whole collection about 0.23% have one here. Rule as the data show it, unless noted: active = inhibition above about 40%.

SMILES | Bcl-2 Bim block | Bfl-1 Bim block | Bim-Bcl-W | Phagocyt inh | Bcl-B Bim block | Bim-Bcl-XL
O=C(COC(=O)CCCN=C1NS(=O)(=O)c2ccccc21)NC(=O)NC1CCCC1 | 97 | - | 72 | . | 105 | 105
CN(Cc1ccc(-n2cccn2)cc1)Cc1nc(-c2cnccn2)no1 | - | - | - | . | - | -
CN(C)/C=N/c1ncn(-c2ncc(C(F)(F)F)cc2Cl)n1 | - | - | - | . | - | -
O=C(OCC(=O)c1ccc[nH]1)c1ccccc1 | 79 | 52 | - | . | 74 | -
CC1CCN(C(=O)CN(c2ccc(Cl)c(C(F)(F)F)c2)S(C)(=O)=O)CC1 | - | - | - | 155 | - | -
Cc1ccccc1C(=O)O/N=C/c1c(N2CCOCC2)n(C)c2ccccc12 | - | - | - | 23[artifact] | - | -
COc1ccc(/C=N/NC(=O)CNc2n[nH]c(=O)[nH]c2=O)cc1OC | - | - | - | 97[artifact] | - | -
CCC1=NNc2cccc3c(OC)ccc1c23 | 64 | 56 | 66 | - | 100 | 75
Cc1cc(C)n(C(=O)CCCn2cc([N+](=O)[O-])cn2)n1 | - | - | - | . | - | -
COC(=O)/C(=C/c1ccc(F)cc1)NC(C)=O | - | - | - | - | 48 | -
CCOC(=O)c1c(-c2ccc(F)cc2)csc1NC(=O)c1c(-c2ccccc2)noc1C | - | - | - | 129[artifact] | - | -
CS(=O)(=O)N(CC(=O)N1CCC(C(N)=O)CC1)c1ccc(Cl)c(C(F)(F)F)c1 | - | - | - | - | - | -
Nc1ccc(N2CCN(CCCCN3C(=O)C4CCCN4C3=O)CC2)cc1 (stereo unspecified) | - | - | - | - | 63 | -
CC1=CC(=O)c2ccccc2C1=O | - | - | - | . | - | -
O=C(Nc1ccc2nc(-c3ccco3)c(-c3ccco3)nc2c1)N1CCCCCC1 | - | 54 | - | - | - | -
c1ccc(CNc2nc(N3CCOCC3)nc(N3CCOCC3)n2)cc1 | - | - | - | . | - | -
O=C(COC(=O)CNC(=O)c1sc2ccccc2c1Cl)Nc1cc(Cl)cc(Cl)c1 | - | - | - | . | - | -
COC(=O)c1[nH]c2ccc(C)cc2c1NC(=O)c1ccccc1[N+](=O)[O-] | - | - | - | . | - | -
CC1(C)CC(NC(=O)c2c(N)no[n+]2[O-])CC(C)(C)N1 | - | - | - | . | - | -
O=c1[nH]c(SCc2nc3ccccc3c(=O)n2-c2ccccc2C(F)(F)F)nc2ccccc12 | - | - | - | - | - | 41
CCOC(=O)C1CCN(C(=O)Nc2ccc3nc(-c4ccco4)c(-c4ccco4)nc3c2)CC1 | - | 60 | - | - | - | -
O=C(N=Nc1c(O)[nH]c2ccccc12)c1ccco1 | - | - | - | . | - | -
Cc1nn(-c2ccccn2)c2c1C(=O)C(Br)CC2 (stereo unspecified) | - | 59 | - | . | - | -
CCCCNC(=O)CN1C(=O)NC(CCc2ccccc2)C1=O (stereo unspecified) | - | - | - | . | - | -
CCOC(=O)C1CCN(C(=O)Nc2ccc3c(c2)nc(C)n3C)CC1 | - | - | - | - | - | -
SMILES | Bcl-2 Bim block | Bfl-1 Bim block | Bim-Bcl-W | Phagocyt inh | Bcl-B Bim block | Bim-Bcl-XL
COC(=O)c1ccn(Cc2ccccc2Cl)n1 | - | - | - | . | - | -
COc1ccccc1OCCn1c(=O)oc2ccc(C)cc21 | - | - | - | . | - | -
COC(=O)c1[nH]c2ccccc2c1NC(=O)c1ccccc1[N+](=O)[O-] | - | - | - | - | 44 | -
O=C(N/N=C/c1ccc([N+](=O)[O-])cc1)c1ccc(COc2ccccc2-c2ccccc2)cc1 | - | - | - | . | - | -
O=C(CSc1ccc2ccccc2n1)Nc1nsc(-c2ccc(Cl)cc2)n1 | - | - | - | 31[artifact] | - | -
Cc1ccccc1-n1c(SCc2csc(Nc3ccccc3)n2)nnc1-c1cccnc1 | - | - | - | - | - | -
CCOC(=O)C1(CC/C(C)=N\NC(N)=O)CC(C)(C)OC1=O (stereo unspecified) | - | 44 | - | - | - | -
CCCCOC(=O)c1nc(Cl)c(Cl)c(N)c1Cl | - | - | - | . | 42 | -
CCCCCCCOC(=O)c1nc(Cl)c(Cl)c(N)c1Cl | - | - | - | - | - | -
CCN1/C(=C/c2ccc3cc(C)cc(C)c3[n+]2CC)Sc2cc(C)ccc21 | - | 45 | - | . | - | -
COc1ccc(/C=C2\SC(=O)NC2=S)cc1OC | 53 | - | - | - | - | -
COc1ccc(C(=O)Nc2ccc(C(=O)OCC(=O)c3cccc4ccccc34)cc2)cc1 | . | - | - | - | 83 | -
Fc1ccc(C2=Nc3cccc4cccc(c34)N2)cc1 | - | 49 | - | . | - | -
COc1ccc(C(=O)NC(=S)N2CCNC(=O)C2)cc1Br | 79 | 71 | - | . | 70 | -
Cc1nc2ccc(NC(=O)N3CCCCC3)cc2nc1C | - | - | - | . | - | -
Clc1nc(NCc2cccnc2)nc(N2CCOCC2)n1 | - | - | 47 | . | 73 | 49
CCOC(=O)C1(C/C(C)=N/NC(N)=O)CC(C)(C)OC1=O (stereo unspecified) | - | - | - | - | - | -
O=C1CCC([N+](=O)[O-])C(c2cccc(Br)c2)N1 (stereo unspecified) | - | - | - | - | - | -
Cc1ccc(NC(=O)C/C(N)=N/OC(=O)c2ccccc2)cc1 | 73 | 51 | - | . | 64 | -
COc1ccc(S(=O)(=O)NCCOc2cccc3cccnc23)cc1OC | 76 | 44 | - | . | 65 | -
O=C(CCc1ccccc1)NNC(=O)Cc1ccccc1 | - | - | - | . | - | -
Nc1nc2c(s1)COc1ccccc1-2 | - | - | - | . | - | -
N#Cc1cnn2ccc(-c3cc(N4CCOCC4)ccc3[N+](=O)[O-])nc12 | - | - | - | . | - | -
Cc1cc(N/C(=N/S(=O)(=O)c2cc(F)ccc2F)c2ccccc2)n(-c2ccccc2)n1 | 50 | - | - | . | 66 | -
Cc1nc2scc(-c3ccccc3)c2c(=O)n1N=C1C=CC(=O)C=C1 | - | 40 | - | . | - | -
SMILES | Bcl-2 Bim block | Bfl-1 Bim block | Bim-Bcl-W | Phagocyt inh | Bcl-B Bim block | Bim-Bcl-XL
CC(C)(C=O)C1=CC(=O)c2ccccc2C1=O | - | 49 | - | - | - | -
Cc1ccc(Nc2nc(CSc3nnc(-c4cccnc4)n3-c3ccccc3C)cs2)cc1 | - | 42 | - | - | - | -
Nc1nc2c(s1)CCc1c-2cnn1-c1ccccc1 | - | 41 | - | - | - | -
Cc1ccc(-c2nc(NC(=O)CSc3cc(C)c4ccccc4n3)ns2)cc1 | - | - | - | . | - | -
CN(C(=O)COC(=O)c1nc(Cl)c(Cl)c(Cl)c1Cl)C1CCS(=O)(=O)C1 (stereo unspecified) | - | - | - | . | - | -
O=C1CCCC2(O)C1C(c1cccc(Br)c1)NC(=O)N2Cc1ccccc1 (stereo unspecified) | - | - | - | - | - | 49
CC1=C(C)C(=O)N(c2ccccn2)C1=O | - | - | - | - | - | -
COc1ccccc1-c1nc2cc3ccccc3cc2nc1-c1ccccc1 | - | - | - | - | - | -
Cc1nc2scc(-c3ccccc3)c2c(=O)n1N | - | - | - | - | - | -
CC(Oc1ccc(-n2cnnn2)cc1)C(=O)O (stereo unspecified) | - | - | - | . | - | -
